An excerpt weighted towards active compounds, which were near 7% of everything screened.
rCAG binder: binders of r(CAG) RNA repeats, primary screen, biochemical, fluorescence; r(CAG) RNA repeat, TO-PRO-1 dye displacement fluorescence; inhibition, % at 3 µM; actives 1.3% (n = 370,000);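 active = inhibition above the plate cutoff, the mean of all test compounds on that plate plus 3 SD, cut at about 35% in these data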;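 also: 0% = DMSO alone and 100% = 100 µM mitoxantrone as full dye displacement; higher means more dye released from RNA so lower well fluorescence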
proKLK7 act: proKLK7 zymogen activators, primary screen, biochemical, fluorescence intensity | purified proKLK7, EDANS-DABCYL substrate fluorescence; 100% is mature enzyme control, 0% vehicle | activation, % at 7 µM | actives 0.9% (n = 370,000);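 active = activation above the mean of all tested compounds plus 3 SD, computed per campaign excluding outliers beyond control limits, cut at about 13% in these data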
ADAM10 inh: human ADAM10 inhibitors, primary screen, biochemical, QFRET, HTS. inhibition, % at 7 µM. recombinant ADAM10, EDANS/DABCYL FRET peptide cleavage, 3 h. Disintegrin and metalloproteinase domain-containing protein 10 (Homo sapiens), O14672. actives 0.62% (n = 370,000);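 active = inhibition above a per-campaign cutoff equal to the mean of compounds falling between control-based bounds plus 3 SD, cut at about 20% in these data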;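 also: 0% = DMSO wells while the 100% control is not disclosed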
ADAM17 inh: ADAM17 inhibitors, primary screen, biochemical, QFRET; Disintegrin and metalloproteinase domain-containing protein 17 (Homo sapiens), P78536; recombinant ADAM17, EDANS/DABCYL FRET peptide cleavage; inhibition, % at 6.95 µM; actives 0.83% (n = 370,000); AID 720648, 2013;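 active = inhibition above the mean of compounds lying between control limits plus 3 SD, set per campaign, cut at about 8.5% in these data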;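 also: 0% = DMSO-only wells as the low control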
Target sequence (P78536 215-824 limits assumed): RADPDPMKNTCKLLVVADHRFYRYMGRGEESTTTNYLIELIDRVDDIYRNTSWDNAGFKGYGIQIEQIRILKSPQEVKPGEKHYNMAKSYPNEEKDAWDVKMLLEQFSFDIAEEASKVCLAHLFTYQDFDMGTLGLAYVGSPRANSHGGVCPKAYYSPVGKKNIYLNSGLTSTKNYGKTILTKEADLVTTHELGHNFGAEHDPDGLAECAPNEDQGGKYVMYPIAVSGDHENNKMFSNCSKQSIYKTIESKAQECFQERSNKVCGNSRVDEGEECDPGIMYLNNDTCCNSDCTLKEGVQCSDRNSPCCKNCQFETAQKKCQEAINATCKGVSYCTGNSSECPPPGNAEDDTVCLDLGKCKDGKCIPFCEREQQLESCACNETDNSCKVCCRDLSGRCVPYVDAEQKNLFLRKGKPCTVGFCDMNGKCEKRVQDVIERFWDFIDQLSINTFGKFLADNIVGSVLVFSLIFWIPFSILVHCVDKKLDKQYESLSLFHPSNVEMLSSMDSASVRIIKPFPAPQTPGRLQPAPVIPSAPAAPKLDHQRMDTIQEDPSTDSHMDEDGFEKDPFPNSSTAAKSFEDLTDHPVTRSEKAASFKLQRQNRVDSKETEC
GRIN3A LBD mod: binders of NR3A ligand-binding domain, primary screen, biophysical, differential scanning fluorimetry, uHTS | Tm shift relative to glycine control, % at 25 µM | actives 2.5% (n = 340,000) | AID 1259313, 2017 | Glutamate receptor ionotropic, NMDA 3A (GRIN3A) ligand-binding domain | NR3A LBD differential scanning fluorimetry, Tm shift; 0% = protein alone, 100% = glycine-bound protein;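 active = melting temperature shift of at least 10% of the positive control shift, at one fixed dose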
AHR activator: AHR activators, primary screen, cell-based, luminescence, luciferase reporter, human; actives 2.5% (n = 320,000); AID 2796, 2010; AHR-responsive luciferase reporter cells; activation, % at 5 µM; Aryl hydrocarbon receptor (Homo sapiens), P35869; in the data active = activation above about 47%;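 also: 0% = vehicle wells and 100% = reference agonist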
KLK7 act conf: proKLK7 zymogen activators, confirmation, biochemical, fluorescence intensity, triplicate; shares compounds with proKLK7 act; purified proKLK7, EDANS-DABCYL substrate fluorescence; scaled: vehicle 0, mature enzyme 100; activation, % at 7 µM; actives 68% (n = 3,200);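 active = activation, as change over the incubation, above the mean of all tested compounds plus 3 SD, cut at about 13% in these data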
EDANS interfere: EDANS-DABCYL substrate optical interference, artefact control for kallikrein-7 zymogen activator project, biochemical, fluorescence intensity, high throughput; shares compounds with proKLK7 act; no enzyme, 4 h; solvent 0%, active enzyme control 100%; activation, % at 7 µM; actives 80% (n = 3,200); AID 686952, 2013;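 active = activation above the all-compound mean plus 3 SD, ignoring values outside control-based bounds, cut at about 4.8% in these data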;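 also: value is the 4 h activation minus the activation read at time zero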
K7 EDANS ctr: counter-screen for kallikrein-7 activators: EDANS-DABCYL interference, dose response. AID 720493. EDANS-DABCYL peptide fluorescence interference, no enzyme. actives 20% (n = 250). EC50, µM. shares compounds with proKLK7 act;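 active = compounds that raise the fluorescence signal in this interference counterscreen, with EC50 at or below 10 µM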;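 also: intact quenched peptide substrate alone read at 355 nm excitation and 520 nm emission; signal is fluorescence gain from T0 to T4 after four hours at room temperature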
An asterisk follows results filed as active; i = inactive; nt = not tested or not shown; ! = not confirmed by another sample.

SMILES	rCAG binder	proKLK7 act	ADAM10 inh	ADAM17 inh	GRIN3A LBD mod	AHR activator	KLK7 act conf	EDANS interfere	others
O=c1c2cc(N3CCOCC3)ccc2[nH]c(=S)n1CCCN1CCCCC1	-4.2	120.8*	-128.9	-37.0	-1.9	3.5	29.4*	24.1*	K7 EDANS ctr=>69.5
COc1ccc(Cn2ccc3ccc(-c4ccc5ccn(Cc6ccc(C#N)cc6)c5c4)cc32)cc1	12.8	-0.9	-24.8	-13.1	nt	nt	nt	nt
COc1cc(/C=C2/NC(=O)N(CC(=O)Nc3cccc(C)c3)C2=O)ccc1OCC(N)=O	8.6	146.3*	-26.4	-8.9	-1.9	2.6	50.4*	53.8*
COc1ccccc1NS(=O)(=O)c1cccc(C(=O)N/N=C/c2ccc(NC(C)=O)cc2)c1	6.4	235.1*	-75.3	-69.5	-2.0	-0.6	-8.2	-4.0
CCC[C@H](/C=C/C(=O)OC(C)(C)C)Sc1ccc(N)cc1	1.5	0.1	10.6	6.4	nt	nt	nt	nt
CC[C@@H](CCCc1ccccc1OC)CCS(=O)(=O)C(C)(C)C	0.6	-0.1	1.4	-2.5	nt	nt	nt	nt
COc1ccc(-c2csc(N3N=C(C)C(C)C3=O)n2)cc1 (stereo not given)	3.8	-0.5	1.1	0.1	-0.8	7.3	nt	nt
COc1ccc(C2Nc3ccccc3C(=O)N2Cc2ccco2)cc1CN1C(=O)c2ccccc2C1=O (stereo not given)	9.7	29.6*!	-105.5	-32.3	-2.3	1.4	11.0	5.8*
CCN1C[C@@H]2[C@@H]3C(=O)N(Cc4ccccc4)C(=O)[C@@H]3[C@](CC)(C1=O)N2C(=O)c1ccc(Cl)cc1	-4.5	0.6	1.4	-2.6	nt	nt	nt	nt
CCn1nnnc1SCC(=O)Nc1ccc2c(c1)OCO2	3.4	-0.4	5.8	-1.8	0.1	37.1	nt	nt
COC(=O)[C@]12C[C@H](CC(=O)NCc3ccc(C)o3)C(=O)N(CCC3=CCCCC3)C1=C[C@H](C(C)C)O[C@@H]2C1CC1	5.9	0.6	5.0	-0.4	nt	nt	nt	nt
O=[N+]([O-])c1ccc(C[n+]2cccc3ccccc32)cc1	-14.6	-0.1	4.8	-0.3	-0.6	10.1	nt	nt
COc1ccc(NC(=O)c2sc3nc(-c4cccnc4)ccc3c2N)cc1OC	-0.8	56.0*	-1.0	-2.2	5.0	-6.4	14.8*	15.7*
CCCC(=O)N1CCC1(C)C(=O)NS(=O)(=O)c1cccc(C)c1 (stereo not given)	1.1	0.7	-2.1	0.1	nt	nt	nt	nt
CCc1cc(=O)oc2c(CNCc3ccc(OC)cc3OC)c(O)c(Cl)cc12	-1.9	44.1*	i	i	1.4	12.6	70.4*	66.8*
O=C(c1ccco1)N1C(=O)c2cccc3cccc1c23	3.3	35.1*	-47.8	-19.3	2.2	15.7	87.0*	89.7*
COC(=O)c1cc(-c2ccc(OC)cc2)nc2nc(SC)[nH]c(=O)c12	0.9	24.6*	-490.6	-196.1	-2.2	10.7	21.3*	17.3*	K7 EDANS ctr=>69.5
COc1cc(OC)cc(-c2c(C#Cc3ccsc3)c3cc(-c4cc(OC)c(OC)c(OC)c4)ccc3n2C)c1	7.7	-2.6	-94.3	-19.9	-2.4	10.9	nt	nt
CS(=O)(=O)Nc1ccc(-c2cnc3cccnn23)cc1	-0.1	76.2*	-324.9	-105.8	nt	nt	13.5*	11.2*	K7 EDANS ctr=i
CN(C)Cc1c(O)ccc2c(-c3ccccc3)cc(=O)oc12	0.3	12.8*	-125.8	-48.2	-0.9	-0.1	25.9*	25.5*
COC(=O)C1C(O)=C(C=Nc2cccc3ccccc23)C(=O)CC1(C)C (stereo not given)	1.7	33.8*	-220.9	-82.9	-3.5	9.7	24.7*	23.2*

Compound activity (PubChem BioAssay)
